POLK inh = blocks human DNA polymerase kappa activity; purified Pol kappa, fluorescent DNA synthesis assay, 10 min; Potency, µM (series often up to 107 µM), for inactives: at the highest dose activity, negative = inhibition, most hits filed as inhibitors; 0.53% of 400,000 active; AID 588579; note: % is set by controls: 0 for no effect and ±100 for the full control effect
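First, compounds were pin-transferred onto 10 nM Pol kappa. After 15 min at room temperature, substrate was added to 50 nM final. Fluorescence was then measured kinetically at 0 and 10 min.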
POLH inh = DNA polymerase eta (human) inhibition; Potency, µM (doses to about 114 µM), without a hit: at the top dose activity change, negative = inhibition, usual class: inhibitors; 1.2% of 390,000 active; recombinant Pol eta, fluorescent DNA replication assay; Q9Y253; note: % is set by controls: 0 for no effect and ±100 for the full control effect
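Fluorescent replication assay: 50 nM final substrate added after a 15 min room-temperature compound preincubation with 10 nM enzyme. Signal taken at 0 min and again at 10 min.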
TDP1 block = inhibitors of human tyrosyl-DNA phosphodiesterase TDP1; Q9NUW8; recombinant TDP1, AlphaScreen DNA substrate cleavage; Potency, µM (highest dose often 130 µM), inactives show at the highest dose activity change, negative = inhibition, most hits filed as inhibitors; 0.28% of 350,000 active; AID 485290; note: % is set by controls: 0 for no effect and ±100 for the full control effect; nearly all actives have a fitted effect of over 40% in size
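Recombinant human Tdp1 (E. coli-expressed, 1 nM final) preincubated with compounds 15 min at room temperature, then 5'-biotin/3'-phosphotyrosine-FITC DNA substrate (15 nM final) added for 5 min. AlphaScreen beads (10 ug/ml final) added 10 min; cleavage lowers signal.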
POLB inh = blocks human DNA polymerase beta activity; Pol beta primer extension/strand displacement, fluorescence kinetic; Potency, µM (series often up to 114 µM), for inactives: at the highest dose activity change, negative = inhibition, usual class: inhibitors; 1.3% of 340,000 active; AID 485314; note: % is set by controls: 0 for no effect and ±100 for the full control effect
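Preincubation: enzyme (10 nM) with compound, 15 min, RT. Reaction: substrate added to 50 nM final. Reads: 0 and 10 min. Analysis: normalized, Hill fit.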
FEN1 inh = human FEN1 inhibition; AID 588795; Potency, µM (doses to about 114 µM), inactives show top-dose activity change, negative = inhibition, actives largely listed as inhibitors; P39748; 0.35% of 390,000 active; Recombinant FEN1 flap cleavage, fluorescence, 15 min; note: % is set by controls: 0 for no effect and ±100 for the full control effect; nearly all actives have a fitted effect of over 65% in size
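Enzyme 10 nM, 15 min RT preincubation with compound; start with substrate 50 nM final; reads at 0 and 15 min; qHTS titration, four-parameter Hill fit.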
Pol iota inh = blocks human DNA polymerase iota activity; Q9UNA4; Pol iota fluorescent replication assay, 10 min; Potency, µM (titrated, usually from 115 µM), for inactives: top-dose activity, negative = inhibition, actives largely listed as inhibitors; 1% of 390,000 active
Target sequence (Q9UNA4 whole entry, looked up): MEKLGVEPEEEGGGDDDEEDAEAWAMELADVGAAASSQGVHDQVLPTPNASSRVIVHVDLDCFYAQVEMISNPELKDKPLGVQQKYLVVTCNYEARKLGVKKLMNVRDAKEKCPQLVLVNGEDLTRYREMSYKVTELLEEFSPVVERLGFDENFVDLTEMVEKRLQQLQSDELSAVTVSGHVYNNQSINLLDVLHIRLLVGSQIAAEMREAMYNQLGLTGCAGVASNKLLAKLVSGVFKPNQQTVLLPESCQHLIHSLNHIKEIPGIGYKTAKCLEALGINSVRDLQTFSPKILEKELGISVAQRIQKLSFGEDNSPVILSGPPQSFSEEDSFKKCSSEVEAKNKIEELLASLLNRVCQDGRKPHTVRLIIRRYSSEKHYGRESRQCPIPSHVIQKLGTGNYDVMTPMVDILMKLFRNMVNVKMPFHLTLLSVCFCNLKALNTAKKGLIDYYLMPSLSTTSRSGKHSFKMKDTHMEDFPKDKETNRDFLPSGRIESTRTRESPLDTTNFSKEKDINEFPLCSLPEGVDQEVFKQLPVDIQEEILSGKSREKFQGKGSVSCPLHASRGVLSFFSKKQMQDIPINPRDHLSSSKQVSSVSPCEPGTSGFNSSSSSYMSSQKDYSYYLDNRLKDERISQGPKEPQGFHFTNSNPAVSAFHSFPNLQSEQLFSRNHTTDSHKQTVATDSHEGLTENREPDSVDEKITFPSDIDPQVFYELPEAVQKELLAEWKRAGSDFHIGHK
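Fluorescent replication assay read twice, at 0 min and 10 min after adding 50 nM (final) substrate. Enzyme (10 nM) and compounds were first incubated 15 min at room temperature; enzyme-free buffer wells were negative controls.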
Starred values were filed as active, the others as inactive; [ ] = dose if it differs, or a comment. Shown are actives, neighbours in structure and some others; about 2.4% of the full set was active somewhere. Calls come from the whole dose curve; as a rule, active = well fitted curve in the direction sought with a large enough effect; inconclusive = small, poorly fitted or top-dose-only effect, or another doubt; inactive = no such curve, though single readings can be large; an effect the other way counts as inactive or inconclusive. Potency is the fitted concentration of half-maximal effect.

What do the screens show for `COc1ccc(-c2ccc(SCC(=O)Nc3nccs3)nn2)cc1OC`?
POLK inh: 0%; POLH inh: 6%; TDP1 block: 79µM*; POLB inh: 50%; FEN1 inh: 0%; Pol iota inh: 28%

What do the screens show for `Cc1ccc(C(=O)OCC(=O)NC(C)c2ccccc2)s1` (stereo not given)?
POLK inh: -10%; POLH inh: -7%; TDP1 block: 0%; FEN1 inh: 1%; Pol iota inh: 18%

Results for Cc1[nH]n(-c2ncc(-c3ccccc3)s2)c(=O)c1C(c1ccc(Br)cc1)C(C#N)C#N (stereo not given) ?
POLK inh: inconclusive; POLH inh: 22µM*; TDP1 block: 6%; POLB inh: 45µM*; FEN1 inh: inconclusive; Pol iota inh: inconclusive

How did CN1CCN(c2oc(/C=C/c3ccc(F)cc3)nc2C#N)CC1 do in these assays?
POLK inh: -2%; TDP1 block: 2%; POLB inh: 16%; FEN1 inh: -11%; Pol iota inh: 4%

What do the screens show for `CN1C(C(=O)Nc2ccccn2)=C(O)c2sc(Cl)cc2S1(=O)=O`?
POLK inh: -10%; POLH inh: 0%; POLB inh: inconclusive; FEN1 inh: 13%; Pol iota inh: 79µM*

What do the screens show for `Cc1ccc(S(=O)(=O)Nc2nc3n(n2)C(c2ccc(Cl)cc2)C=C(c2ccccc2)N3)cc1` (stereo not given)?
POLK inh: 4%; POLH inh: 89µM*; TDP1 block: 11%; POLB inh: -1%; FEN1 inh: -2%; Pol iota inh: -7%

What do the screens show for `COC(=O)c1ccc(N/N=C/c2cc([N+](=O)[O-])cc(OC)c2O)cc1`?
POLK inh: -1%; POLH inh: -11%; TDP1 block: 6%; POLB inh: inconclusive; FEN1 inh: -17%; Pol iota inh: 7%

What do the screens show for `CC1(C)SC2C(N3C(=O)C(c4ccccc4)NC3(C)C)C(=O)N2C1C(=O)O` (stereo not given)?
POLK inh: 7.1µM*; TDP1 block: inconclusive

How did Cc1ccc(NC(=O)CSc2nnc(-c3cc4occc4n3C)n2-c2ccccc2C)cc1F do in these assays?
POLK inh: inconclusive; POLH inh: -15%; TDP1 block: 7%; POLB inh: 10%; FEN1 inh: 5%; Pol iota inh: 14%

How did COc1cc(NC(=O)C2CCN(S(=O)(=O)c3ccc4c(c3)oc(=O)n4C)CC2)cc(OC)c1 do in these assays?
POLK inh: -4%; POLH inh: -9%; TDP1 block: -1%; POLB inh: 18%; FEN1 inh: -2%; Pol iota inh: 1%

Results for CC(C)(C)c1nnc(SCC(=O)c2ccccc2)n(N)c1=O ?
POLK inh: 4%; POLH inh: -10%; TDP1 block: 1%; POLB inh: 8%; FEN1 inh: 5%; Pol iota inh: 12%

What do the screens show for `O=C(O)Cc1ccc(C(=O)c2ccccc2)s1`?
POLK inh: -22%; POLH inh: 1%; TDP1 block: 3%; POLB inh: 0%; FEN1 inh: -3%; Pol iota inh: -10%

What do the screens show for `Cc1cc(C)c(S(=O)(=O)Nc2ccc[nH]c2=O)c(C)c1`?
POLK inh: -9%; POLH inh: -29%; TDP1 block: 8%; POLB inh: 9%; FEN1 inh: 8%; Pol iota inh: 3%

What do the screens show for `Cc1cc(/C(N)=N/OC(=O)c2cccc(Cl)c2)no1`?
POLK inh: -11%; POLH inh: -12%; TDP1 block: 7%; POLB inh: 89µM*; FEN1 inh: -10%; Pol iota inh: -33%[58.9 µM]

How did COc1cc(/C=C2\C(=O)N(c3ccccc3)N=C2C)ccc1Oc1ccc([N+](=O)[O-])cc1[N+](=O)[O-] do in these assays?
POLK inh: -23%; POLH inh: inconclusive; TDP1 block: 11%; POLB inh: -19%; FEN1 inh: -16%; Pol iota inh: 2µM*

What do the screens show for `CSc1ccccc1NC(=O)c1cnccn1`?
POLK inh: -5%; POLH inh: -13%; TDP1 block: 3%; POLB inh: -12%; FEN1 inh: -15%; Pol iota inh: -14%[58.9 µM]

How did O=c1c2cc(NC(=S)N3CCCC3)ccc2nc2n1CCCCC2 do in these assays?
POLK inh: -8%; POLH inh: -10%; TDP1 block: 2%; POLB inh: 4%; FEN1 inh: 1%; Pol iota inh: 28%

How did Cc1ccc(-c2ccc(CCC(=O)O)n2-c2cccc(C)c2C)cc1 do in these assays?
POLK inh: -7%; POLH inh: -8%; POLB inh: inconclusive; FEN1 inh: -13%; Pol iota inh: 0%

Results for Cc1ccc2c(c1)sc[n+]2Cc1ccccc1 ?
POLK inh: -13%; POLH inh: -10%; TDP1 block: 5%; POLB inh: 22%; FEN1 inh: -8%; Pol iota inh: 45µM*

Results for Cc1ccc(C(=O)OC2=C(C(=O)c3ccccc3)N(C)S(=O)(=O)c3ccccc32)cc1 ?
POLK inh: -11%; POLH inh: -19%; TDP1 block: 2%; POLB inh: inconclusive; FEN1 inh: 15%; Pol iota inh: 89µM*

What do the screens show for `N#CC1=C(S)N(c2ccccc2)C(c2ccc(-c3ccccc3Cl)o2)NC1=O` (stereo not given)?
POLK inh: -7%; POLH inh: 45µM*; TDP1 block: 3%; POLB inh: -13%; FEN1 inh: -6%; Pol iota inh: 1%

Results for CO/N=C(\C(=O)N[C@@H]1C(=O)N2C(C(=O)O)=C(CSc3nc(=O)c(O)nn3C)CSC12)c1csc(N)n1 (stereo not given in full) ?
POLK inh: inconclusive; POLH inh: 11µM*; TDP1 block: 7.1µM*; POLB inh: 14µM*; Pol iota inh: 25µM*

How did O=C(Nc1nc2nc(-c3ccccc3)cc(=O)n2[nH]1)c1ccc(Cl)cc1 do in these assays?
POLK inh: -18%; POLH inh: -9%; TDP1 block: 22%; POLB inh: 22µM*; FEN1 inh: -12%; Pol iota inh: -16%

Results for Cc1nc(-c2ccc(C(=O)Nc3cccc(Br)c3)cc2)cs1 ?
POLK inh: -13%; POLH inh: -17%; TDP1 block: 1%; POLB inh: 32µM*; FEN1 inh: -3%; Pol iota inh: inconclusive

How did CC=Cc1cc2c(c(=O)o1)C(=O)C(O)C(C)O2 (stereo not given) do in these assays?
POLK inh: -27%; POLH inh: inconclusive; FEN1 inh: -6%; Pol iota inh: 50µM*

What do the screens show for `CC1(C)CC(NC(=O)c2ccccc2)CC(C)(C)N1`?
POLK inh: 4%; POLH inh: -11%; POLB inh: -11%; FEN1 inh: 8%; Pol iota inh: 64%
